Screens deposited in PubChem BioAssay by several laboratories.
Shown are actives, neighbours in structure and some others; about 1.5% of the full set was active somewhere.
PriA SSB inh = blocks PriA binding to SSB C-terminal tail. AlphaScreen SSBct-PriA binding, biotinylated peptide. inhibition, % at 33 µM. actives 0.6% (n = 430,000); in the data active means inhibition mostly above about 37%, no sharp cut-off; inactive means mostly below about 20%;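 further: plate controls were negative control peptide for no effect and reference peptide for full effect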
CCHF vOTU inh = blocks the CCHF virus ovarian tumor domain protease | CCHFV vOTU protease, Pep-AMC fluorescence | inhibition, % at 11.5 µM | actives 0.55% (n = 370,000); in the data active means inhibition above about 30%; further: 0% = vehicle wells with enzyme and 100% = no enzyme wells
PrPC TRFRET = reduces human prion protein on the cell surface. actives 0.43% (n = 370,000). cell surface PrPC, TR-FRET read-out. P04156. inhibition, % at 13.8 µM. AID 720596; in the data active means inhibition above about 24%; further: 0% = median of the test wells and 100% = reference compound wells
TcdB GH inh = inhibitors of Clostridioides difficile toxin B glycohydrolase; P18177; TcdB glycohydrolase enzymatic assay, plate reader; inhibition, % at 9.99 µM; actives 0.24% (n = 350,000); in the data active means inhibition above about 10%
BH1578 lux ind = quorum light induction in luxS cqsA deficient V. cholerae; V. cholerae BH1578 lux reporter, luminescence, 6 h; activation, % at 18.7 µM; actives 0.16% (n = 350,000); AID 588436; in the data active means activation mostly above about 9.7%, no sharp cut-off
DUSP3 inh = DUSP3 (human) phosphatase inhibition. inhibition, % at 13.3 µM. actives 0.52% (n = 290,000). P51452. recombinant VHR phosphatase, pNPP absorbance; in the data active means inhibition above about 50%
PrPC confirm = cell surface PrPC inhibition, TR-FRET confirmation. shares compounds with PrPC TRFRET. cell surface PrPC level. inhibition, % at 13.8 µM. actives 65% (n = 1,500); in the data active means inhibition above about 25%
LD9 cytotox = kills or reduces viability of LD9 cells in PrPc counter-screen; actives 29% (n = 1,500); LD9 cells cytotoxicity, luminescence viability; shares compounds with PrPC TRFRET; AID 743201; inhibition, % at 13.8 µM; in the data active means inhibition above about 9.5%
* hit, by the source's call; i = inactive; . = no result shown.

SMILES	PriA SSB inh	CCHF vOTU inh	PrPC TRFRET	TcdB GH inh	BH1578 lux ind	DUSP3 inh	PrPC confirm	LD9 cytotox
O=C(Nc1cccc(-c2nc3ccccc3[nH]2)c1)c1cccc(NC(=O)c2ccco2)c1	4	0	37*	.	3	39	-6	18*
CC(C)(C)C(=O)/C(=C/c1ccncc1)n1cncn1	-5	-3	34*	-1	-1	27	1	44*
CN1C(=O)C(C)(C)c2cc(S(=O)(=O)N3CCCC(C(=O)NCc4ccc(Cl)cc4)C3)ccc21 (centres undefined)	-5	0	41*	0	0	6	45*	-2
CCN(CC)S(=O)(=O)c1ccc(N2CCOCC2)c(NS(=O)(=O)c2cc(C(C)(C)C)ccc2C)c1	-3	15	25*	1	1	-4	10	0
CC(C)Oc1cccc(C(=O)C2CCCN(C(=O)CCc3cnn(C)c3)C2)c1 (centres undefined)	-7	16	0	0	i	18	.	.
Oc1ccc(Br)c(C(=S)N2CCOCC2)c1	-3	.	.	.	.	.	.	.
CC(C)N1CCc2c(sc(NC(=O)C3CCCCC3)c2C(N)=O)C1	-2	17	32*	-5	-1	21	8	3
Cc1cccc(NC(=O)CSc2nc(C3CC3)nc3ccccc23)c1	-7	0	30*	0	-1	20	28*	-6
CCS(=O)(=O)c1ncc(Cl)c(C(=O)Nc2ccc(S(=O)(=O)N3CCC(C)CC3)cc2)n1	-5	24	79*	0	i	2	38*	100*
O=C1C(Nc2ccc(O)cc2)=C/C(=N/S(=O)(=O)c2cccs2)c2ccccc21	.	108*	46*	3	0	30	59*	99*
O=C(C1CCCCC1)N(CCN1CCOCC1)c1nc2ccc(Cl)cc2s1	-40	.	.	.	.	.	.	.
O=C(C1=C(O)C(=O)N(CCN2CCOCC2)C1c1cccc(Br)c1)c1cc2ccccc2o1 (centres undefined)	0	20	75*	1	-2	12	130*	1
N=c1c2c(-c3ccccc3)c(-c3ccccc3)n(Cc3ccco3)c2ncn1CCCn1ccnc1	29	19	27*	0	0	-4	-17	19*
CC(=O)NN=Cc1ccc(OCCOc2ccc(Br)cc2)cc1	0	.	.	.	.	.	.	.
CCn1c(=O)n(CC)c2cc(N3CCCC3)c(NC(=O)c3ccc(F)cc3)cc21	22	0	-1	0	i	9	.	.
O=C(NC[C@@](O)(c1ccccc1)C(F)(F)F)c1ccccc1S(=O)(=O)C(F)F	-7	.	.	.	.	.	.	.
Cc1nc2c(c(N3CCC(NC(=O)c4ccc[nH]4)CC3)n1)CCCC2	1	.	.	.	.	.	.	.
CCCN1C(=O)c2[nH]nc(-c3cc(Cl)c(C)cc3O)c2C1c1ccc(O)c(OC)c1 (centres undefined)	18	21	26*	1	0	17	10	-7
CNc1ncc(C(=O)c2ccc(Br)cc2)s1	-9	13	26*	3	0	-5	46*	-2
COc1ccc(N(C)S(=O)(=O)c2cccc(C(=O)OC(C(=O)Nc3cc(C)cc(C)c3)c3ccccc3)c2)cc1 (centres undefined)	-3	-6	26*	1	0	-6	16	-2
CC1CN(S(=O)(=O)c2ccc3c(c2)oc(=O)c2cc(S(=O)(=O)N4CC(C)OC(C)C4)ccc23)CC(C)O1 (centres undefined)	-7	.	.	.	.	.	.	.
CCOc1coc(C(=O)Nc2ccc(Cl)cc2)cc1=O	-7	.	.	.	.	.	.	.
O=C1CCCN1CCCN1COc2ccc3c(=O)c(-c4ccccc4)c(C(F)(F)F)oc3c2C1	-19	.	.	.	.	.	.	.
COCCn1c(SCC(=O)Nc2cccc(NC(C)=O)c2)nc2c([nH]c3ccccc32)c1=O	-8	12	29*	-5	i	-19	10	1
Cc1ccc(S(=O)(=O)Nc2cccc(C(=O)N3CCOCC3)c2)cc1	-7	-10	8	1	0	22	.	.
SMILES	PriA SSB inh	CCHF vOTU inh	PrPC TRFRET	TcdB GH inh	BH1578 lux ind	DUSP3 inh	PrPC confirm	LD9 cytotox
O=C(C[C@H]1CCCCN1S(=O)(=O)c1ccc(Cl)cc1)NCCC1=CCCCC1	-8	.	.	.	.	.	.	.
O=C(NCc1nccc(N2CCCCC2)n1)c1ccc(Oc2ncccn2)cc1	-1	.	.	.	.	.	.	.
COCCN1CCC(NC(=O)Cc2ccccc2Cl)CC1	-12	.	.	.	.	.	.	.
Cn1c(=O)cc(OCCCC(=O)Nc2cc(C(F)(F)F)ccn2)c2ccccc21	.	.	29*	.	.	.	42*	11*
CC(C)(C)c1csc(NC(=O)c2ccc(Cl)s2)n1	-26	18	40*	.	0	14	45*	-9
Cc1onc(-c2ccccc2Cl)c1C(=O)NCCN1CCN(c2ccccc2)CC1	-7	.	.	.	.	.	.	.
Cc1csc(NC(CO)c2nc3ccccc3n2CCOCCO)n1 (centres undefined)	-1	-11	5	0	0	.	.	.
Cc1ccc(OCCOC[C@@H](O)CN2CCN(CCO)CC2)cc1C	-1	.	.	.	.	.	.	.
O=C(NCc1cnn2c1CCCC2)c1cc(-c2ccc(F)cc2)c[nH]1	26	.	.	.	.	.	.	.
CCOC(=O)c1c(NC(=O)COc2ccccc2C#N)sc2c1CC(C)(C)NC2(C)C	4	0	117*	0	i	-9	104*	31*
CC(C)C[C@@H](CN1CCC[C@H]1CN1C(=O)C(=O)NC[C@@H]1Cc1ccccc1)N1C[C@H](Cc2ccc(O)cc2)N(CC2CCCCCC2)C(=O)C1=O	.	26	26*	1	.	.	24	1
COc1ccc(-c2cnc(S(=O)CC(=O)NCCc3ccccc3)n2C)cc1 (centres undefined)	-3	.	.	.	.	.	.	.
C=C1C(=O)C23C(O)C1CCC2C12CCCC(C)(COC(C)=O)C1C(O)C3(O)OC2 (centres undefined)	-8	-7	75*	0	i	.	77*	93*
O=C(Nc1oc2ccccc2c(=O)c1-c1ccc2c(c1)OCO2)c1ccco1	.	26	33*	-4	i	.	28*	3
CN(c1ccccc1)S(=O)(=O)c1ccc(C(=O)Nc2nc(-c3ccc(Br)s3)cs2)cc1	-13	.	.	.	.	.	.	.
CCCCCCCCn1c2c(c(=N)c3ccccc31)CCC2	-4	20	29*	0	i	-5	44*	38*
O=C(CSc1nc2sc3c(c2c(=O)n1-c1ccccc1)CCCCC3)N1CCCCCC1	-3	.	.	.	.	.	.	.
CCOc1ccc(NC(=O)Nc2cc(OCC(F)(F)F)cc(OCC(F)(F)F)c2)cc1	1	12	10	1	0	21	.	.
